Bioassay records (PubChem BioAssay)
Shown are actives, neighbours in structure and some others; about 9.9% of the full set was active somewhere.
Tau fibril ThT: blocks human tau fibril formation measured by thioflavin T; Potency, µM (series often up to 57.4 µM), for inactives: at the highest dose activity, negative = inhibition, usual class: inhibitors; P10636; recombinant tau K18 P301L, heparin-induced fibrillization, ThT fluorescence; hit rate 2.1% among 270,000; also: nearly all actives have a fitted effect of over 55% in size
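Aggregation was driven by heparin (20 uM final) acting on recombinant tau […] bearing P301L in 100 mM sodium acetate pH 7; fibrils were detected with Thioflavin T.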
KDM4E inh: blocks human JMJD2E demethylase activity; B2RXH2; JMJD2E catalytic domain, FDH-coupled NADH fluorescence (FDH is formaldehyde dehydrogenase); Potency, µM (series often up to 57.1 µM), without a hit: at the top dose activity change, negative = inhibition, hits mostly inhibitors; hit rate 1.6% among 230,000; AID 2147; active = well fitted inhibition curve with a large enough effect, not every such curve was filed as active; inconclusive = small, poorly fitted or top-dose-only effect, or another doubt; inactive = no such curve, though single readings can be large or run the other way;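 also: 0% = wells with enzyme and -100% = buffer wells without enzyme; nearly all actives have a fitted effect of over 50% in size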
Target sequence (B2RXH2 1-337 limits assumed): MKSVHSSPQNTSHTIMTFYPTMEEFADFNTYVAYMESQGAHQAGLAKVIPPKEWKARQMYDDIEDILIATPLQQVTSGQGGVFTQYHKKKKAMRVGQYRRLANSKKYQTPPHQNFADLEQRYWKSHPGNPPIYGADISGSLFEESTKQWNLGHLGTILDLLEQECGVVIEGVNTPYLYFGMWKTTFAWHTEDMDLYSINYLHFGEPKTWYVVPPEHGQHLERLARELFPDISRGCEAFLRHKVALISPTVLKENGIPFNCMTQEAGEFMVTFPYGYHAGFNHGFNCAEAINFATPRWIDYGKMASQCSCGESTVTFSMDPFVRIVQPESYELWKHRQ
Tau fibril FP: inhibitors of human tau fibril formation; P10636; K18 P301L tau heparin fibrillization, Alexa594 FP, 6 h; Potency, µM (titrated, usually from 57.7 µM), without a hit: at the top dose activity, negative = inhibition, most hits filed as inhibitors; hit rate 0.39% among 280,000; also: nearly all actives have a fitted effect of over 55% in size
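FP of Alexa 594-tau after heparin (20 uM) induction. Substrate: human K18 P301L, 15 uM unlabeled, 0.24 uM labeled. Buffer 100 mM sodium acetate pH 7. 6 hr, 37 C.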
HPGD inh: inhibitors of human 15-hydroxyprostaglandin dehydrogenase (HPGD) | Potency, µM, for the others: at the highest dose activity change, negative = inhibition, actives largely listed as inhibitors | purified HPGD, NADH fluorescence kinetic, PGE2 substrate | hit rate 4.3% among 150,000; active = well fitted inhibition curve with a large enough effect, not every such curve was filed as active; inconclusive = small, poorly fitted or top-dose-only effect, or another doubt; inactive = no such curve, though single readings can be large or run the other way
Target sequence (P15428 whole entry, looked up): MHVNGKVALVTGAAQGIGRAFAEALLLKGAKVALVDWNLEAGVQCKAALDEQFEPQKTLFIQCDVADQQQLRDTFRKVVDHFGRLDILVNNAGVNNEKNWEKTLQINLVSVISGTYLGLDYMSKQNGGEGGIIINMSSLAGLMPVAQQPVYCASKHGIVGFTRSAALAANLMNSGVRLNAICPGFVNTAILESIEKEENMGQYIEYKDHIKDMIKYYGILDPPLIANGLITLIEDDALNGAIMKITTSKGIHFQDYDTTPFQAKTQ
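NADH formation kinetics: reaction with 30 uM PGE2 and 1 mM NAD+ (final), 20 nM enzyme, Tris-HCl pH 8 with Tween 20, after 15 min compound preincubation at room temperature. Fluorescence change, last versus first of five reads.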
Tau fluor cs: counter-screen for tau fibril formation inhibitors. Potency, µM (series often up to 57.7 µM), without a hit: at the top dose activity change, negative = decrease. hit rate 0.93% among 280,000. AID 1463. tau K18 P301L Alexa594 fluorescence, heparin fibrillization; also: nearly all actives have a fitted effect of over 55% in size
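Human tau K18 P301L (15 uM unlabeled, 0.24 uM Alexa 594-labeled) in 100 mM sodium acetate pH 7 with 20 uM heparin, 6 hr at 37 C. ThT 30 uM added, 1 hr ambient; Alexa 594 FP and total fluorescence read at 555/632 nm.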
ALDH1A1 inh: inhibitors of human aldehyde dehydrogenase 1A1; P00352; Purified ALDH1A1, NADH fluorescence, propionaldehyde substrate; Potency, µM (highest dose often 75.3 µM), without a hit: top-dose activity, negative = inhibition, actives largely listed as inhibitors; hit rate 7.3% among 220,000; active = well fitted inhibition curve with a large enough effect, not every such curve was filed as active; inconclusive = small, poorly fitted or top-dose-only effect, or another doubt; inactive = no such curve, though single readings can be large or run the other way;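 also: plate controls were no enzyme wells and a reference inhibitor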
* hit, by the source's call; ? = inconclusive; nt = no result shown; [ ] = another dose, or the depositor's remark. Unless noted, calls follow the shape of the dose curve; as a rule, active = well fitted curve in the direction sought with a large enough effect; inconclusive = small, poorly fitted or top-dose-only effect, or another doubt; inactive = no such curve, though single readings can be large; an effect the other way counts as inactive or inconclusive. Unless noted, % is scaled to controls: 0 for no effect and ±100 for the full control effect; potency is read from the fitted curve at half-maximal effect.

SMILES	Tau fibril ThT	KDM4E inh	Tau fibril FP	HPGD inh	Tau fluor cs	ALDH1A1 inh
CCOC(=O)C1=C(C)OC(N)=C(C#N)C1c1ccccc1 (stereo unspecified)	8%	1%	4%	nt	-1%	22µM*
C=CCNC(=O)CCCOc1ccc(C)cc1	-15%	-2%	2%	7.1µM*	-6%	6%
O=C(CSc1nnnn1-c1ccc(Cl)cc1)NC(=O)Nc1ccc2c(c1)OCCO2	-13%	7%	-6%	-11%	-24%	-1%
c1ccc(OCc2nnc3sc(C4COc5ccccc5O4)nn23)cc1 (stereo unspecified)	?	3%	-1%	7.1µM*	-21%	10µM*
Cc1ncc(CSC(=N)N)n1Cc1ccccc1	nt	nt	nt	-9%	nt	17%[13.5 µM]
Cc1ccc(CNc2ccc3cc(S(=O)(=O)N4CCCCC4)ccc3n2)cc1	5%	nt	-12%	nt	?	nt
COc1ccc(S(=O)(=O)N(CC(=O)N2CCN(c3ccccc3OC)CC2)c2ccccc2)cc1	?	7%	9%	-21%	-20%	7.1µM*
COc1ccc(Cl)cc1NC(=O)COC(=O)/C=C/c1c(C)nn(C2CCS(=O)(=O)C2)c1Cl (stereo unspecified)	-10%	-4%	1%	nt	-7%	25µM*
COC(=O)c1ccccc1NC(=O)c1ccc(CN2CC(=O)N3CCCCC3C2=O)cc1 (stereo unspecified)	-9%	nt	7%	nt	-14%	nt
CCOc1cccc(C(=O)Nc2cccc(C(C)=O)c2)c1	-7%	2%	-4%	-9%	-11%	6%
Nc1ccc2nc(SCc3ccc([N+](=O)[O-])cc3)sc2c1	?	0%	12%	-7%	?	?
CC(=O)Nc1cccc(C(=O)OC(C(=O)c2ccc(C)cc2)c2ccccc2)c1 (stereo unspecified)	13%	2%	14µM*	-19%	?	-15%
CN(C)c1ccc(/C=[N+](\[O-])C2SC(=S)N(C)C2(C)C)cc1 (stereo unspecified)	2%	?	-1%	-25%	7%	0.45µM*
CCCn1c2ccccc2c2nnc(SC(CC)C(=O)Nc3cc(C)on3)nc21 (stereo unspecified)	-12%	10%	-1%	-7%	-11%	?
c1ccc(CO[C@H]2NCCN2Cc2ccccc2)cc1	nt	nt	nt	-8%	nt	14%[13.5 µM]
CCCCC(=O)NC(=S)Nc1c(C)cc(Br)cc1C	-13%	-2%	-8%	?	-12%	11µM*
COc1c(F)c(F)c(C(=O)Nc2ccc(NC(=O)Cc3ccccc3)cc2)c(F)c1F	-2%	?	-16%	nt	-3%	6%
CCc1ccc(N(C)S(=O)(=O)c2ccc3[nH]cc(C(=O)NCC4CCCO4)c(=O)c3c2)cc1 (stereo unspecified)	-6%	nt	-1%	nt	-7%	nt
COc1ccc(CCn2c(O)cc3nn(-c4nc5ccccc5s4)c(=O)c-3c2C)cc1	18µM*	28µM*	-6%	nt	?	nt
COc1ccc(-c2nnc(SCc3cc(C)ccc3C)n2N)cc1	-11%	-13%	2%	?	-3%	22µM*
O=C(NC(=S)Nc1nc2ccccc2s1)c1cccs1	?	-1%	-2%	-18%	-26%	3.5µM*
COc1ccc(CCNC2CC(=O)N(CCc3ccc(OC)c(OC)c3)C2=O)cc1OC (stereo unspecified)	-15%	-5%	-2%	-11%	-2%	6.3µM*
COc1ccc(C(=O)C2CCN(C(=O)c3ccc(C)cc3)CC2)cc1	-18%	9%	12%	-6%	-5%	5µM*
CCN(CC)C(=O)c1ccc(Oc2ccc([N+](=O)[O-])cc2Cl)cc1	-2%	-4%	7%	nt	-1%	?
O=C(NC(c1ccccc1)c1cc(Cl)c2cccnc2c1O)c1cccnc1 (stereo unspecified)	-10%	-4%	4%	-5%	-7%	-10%
SMILES	Tau fibril ThT	KDM4E inh	Tau fibril FP	HPGD inh	Tau fluor cs	ALDH1A1 inh
COCCOC(=O)c1c(NC(=O)CN2CCc3ccccc32)sc(C(N)=O)c1C	-17%	-5%	1%	nt	-19%	14µM*
COc1cccc(CNC(=O)Cn2c(=O)cc(C(F)(F)F)c3c(C)nn(C)c32)c1OC	1%	nt	-1%	nt	-6%	nt
CC(=O)N(CN1C(=O)c2ccccc2C1=O)c1cccc(C)c1	-5%	0%	7%	6%	1%	-2%
CC(C)CSC1=NSC2=NC(=O)/C(=C\c3coc4ccccc4c3=O)C(=N)N12	28µM*	?	?	nt	?	?
CC(C)Cc1nc2ccccc2n1CCc1ccccc1	-6%	3%	4%	-4%	-9%	6%
Cc1cc(-n2c(C)cc(C(=O)CSc3nnnn3-c3ccccc3)c2C)no1	?	-3%	-4%	-12%	-28%	7.1µM*
COc1ccc(-n2c(N)c(C(=O)NCc3ccco3)sc2=S)cc1	-9%	2%	-17%	?	-15%	?
Cc1ccc(S(=O)(=O)/N=C(\Nc2cccc(C)c2)Nc2nc(C)cc(C)n2)cc1	-9%	-5%	-8%	-14%	-10%	0.4µM*
Oc1c(C(Nc2nccs2)c2ccc(C(F)(F)F)cc2)ccc2cccnc12 (stereo unspecified)	-8%	3.5µM*	?	nt	?	-3%
CCc1ccc(NC(=O)CSC2=C(C#N)C(c3ccco3)C3=C(CCCC3=O)N2)cc1 (stereo unspecified)	-13%	-18%	-10%	-8%	?	?
COc1ccc2c(c1OC)C(Cc1ccccc1)N1CCc3cc4c(cc3C1C2)OCO4 (stereo unspecified)	16µM*	?	?	?	?	?
COC(=O)c1ccccc1NC(=O)CN1C(=O)C2CCCN2c2ncc(Cl)cc21 (stereo unspecified)	-10%	?	-2%	?	-16%	?
C=CCOc1ccc(C2c3c(oc4ccccc4c3=O)C(=O)N2CCCN2CCOCC2)cc1 (stereo unspecified)	-18%	?	-3%	-8%	-8%	18µM*
CC1(C)OC(=O)C(=CNC(Cc2c[nH]c3ccccc23)C(=O)O)C(=O)O1 (stereo unspecified)	-8%	4%	2%	-5%	-4%	25µM*
CC(=O)Nc1ccc(S(=O)(=O)NC2=C(N3CCN(Cc4ccccc4)CC3)C(=O)c3ccccc3C2=O)cc1	16µM*	-11%	-9%	-4%	14µM*[quencher]	16µM*
C(=N\Nc1ccccc1)/c1nc2ccccc2s1	?	3%	?	nt	13µM*[quencher]	2%
COc1cc(C(c2c(C)[nH][nH]c2=O)c2c(C)[nH][nH]c2=O)cc([N+](=O)[O-])c1O	14µM*	-19%	?	nt	-25%	1%
Cc1ccc(-n2c(O)c(C=Nc3ccccc3-c3n[nH]c(=S)[nH]c3=O)c3ccccc3c2=O)c(C)c1	?	?	2%	nt	-9%	18µM*
OCC(O)C(O)C(O)C(O)C1NCCS1 (stereo unspecified)	20µM*	-5%	?	-8%	-15%	-1%
C=CCOC(=O)C(C(C)=O)C(NC(=O)OC)c1cccs1 (stereo unspecified)	-11%[11.5 µM]	nt	-9%[11.6 µM]	nt	-10%[11.6 µM]	8%[13.5 µM]
COC(CNC(=O)c1ccc2c(c1)nc(C)n2-c1cccc(F)c1)OC	-3%	6%	0%	11µM*	-6%	-1%
